Test results from the supplement of paper PMC10849652.
Targets with a hit are over-represented here; the source holds about 8,800 in all. About 0.5% of all pairs of compound and target were hits.

Tests used:
Assay in all cases: log2 fold change, soluble protein after heating vs DMSO (PISA); higher = thermal stabilisation; K562 lysate, 10 uM; active = over 0.2 and 3.5 SD of the protein, either way, in both replicates (recomputed)
nilotinib = compound: Cc1cn(-c2cc(NC(=O)c3ccc(C)c(Nc4nccc(-c5cccnc5)n4)c3)cc(C(F)(F)F)c2)cn1 [nilotinib]
Summary of the method: (§1)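 K562 pellets were dounce-homogenised in PBS pH 7.4 containing 1 mM MgCl2, and the crude extract, at 1 mg/mL protein, was exposed to 10 μM compound for 30 min. Aliquots were heated for 3 min across 48°C-58°C, pooled, brought to 0.5% NP-40 at 4°C and spun at 21,000xg for 90 min, with the supernatant taken as soluble protein. TMTpro 16plex LC-MS/MS with equalised channel sums quantified that protein. Values are log-two fold changes in thermal stability relative to solvent controls, taken from duplicates.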

[1] = compound: Cc1nc(Nc2n[nH]c3c2CN(C(=O)N[C@H](CN(C)C)c2ccccc2)C3(C)C)c2sccc2n1
Summary of the method: as §1

dasatinib = compound: Cc1nc(Nc2ncc(C(=O)Nc3c(C)cccc3Cl)s2)cc(N2CCN(CCO)CC2)n1 [dasatinib]
Summary of the method: as §1

[2] = compound: Cc1ncc(-c2ccnc(Nc3ccc(S(C)(=O)=O)cc3)n2)n1C(C)C
Summary of the method: as §1

[3] = compound: Cn1cc(-c2ccc3c(c2)CCN3C(=O)Cc2cccc(C(F)(F)F)c2)c2c(N)ncnc21
Summary of the method: as §1

quisinostat = compound: Cn1cc(CNCC2CCN(c3ncc(C(=O)NO)cn3)CC2)c2ccccc21 [quisinostat]
Summary of the method: as §1

tipifarnib = compound: Cn1cncc1[C@@](N)(c1ccc(Cl)cc1)c1ccc2c(c1)c(-c1cccc(Cl)c1)cc(=O)n2C [tipifarnib]
Summary of the method: as §1

[4] = compound: NC(=O)Nc1cc(-c2cccc(F)c2)sc1C(=O)N[C@H]1CCCNC1
Summary of the method: as §1

[5] = compound: NC(=O)c1cnc(N[C@@H]2CCCC[C@@H]2N)nc1Nc1cccc(-n2nccn2)c1
Summary of the method: as §1

[6] = compound: NC1(c2ccc(-c3nc4ccn5c(=O)[nH]nc5c4cc3-c3ccccc3)cc2)CCC1
Summary of the method: as §1

[7] = compound: NCC(=O)Nc1ccc(-n2nc(C(F)(F)F)cc2-c2ccc3c(ccc4ccccc43)c2)cc1
Summary of the method: as §1

vorinostat = compound: O=C(CCCCCCC(=O)Nc1ccccc1)NO [vorinostat]
Summary of the method: as §1

silmitasertib = compound: O=C(O)c1ccc2c(c1)nc(Nc1cccc(Cl)c1)c1ccncc12 [silmitasertib]
Summary of the method: as §1

[8] = compound: O=C1NC(=O)C(c2cnc3ccccn23)=C1c1cn2c3c(cc(F)cc13)CN(C(=O)N1CCCCC1)CC2
Summary of the method: as §1

entospletinib = compound: c1cn2cc(-c3ccc4cn[nH]c4c3)nc(Nc3ccc(N4CCOCC4)cc3)c2n1 [entospletinib]
Summary of the method: as §1

Measured: log2 fold change

APOB (UniProt P04114)
inactive: nilotinib -0.002 | [1] 0.022 | dasatinib -0.096 | [2] -0.017 | [3] -0.038 | quisinostat -0.092 | tipifarnib 0.033 | [4] 0.013 | [5] -0.035 | [6] 0.008 | [7] 0.063 | vorinostat 0.154 | silmitasertib 0.007 | [8] -0.012 | entospletinib 0.05

ALG8 (UniProt Q9BVK2)
inactive: nilotinib -0.007 | [1] -0.008 | dasatinib -0.051 | [2] -0.077 | [3] 0.02 | quisinostat 0.019 | tipifarnib -0.165 | [4] 0.043 | [5] -0.025 | [6] -0.006 | [7] -0.022 | vorinostat -0.05 | silmitasertib 0.063 | [8] -0.008 | entospletinib -0.007

ABHD17B (UniProt Q5VST6)
inactive: nilotinib 0.032 | [1] 0.057 | dasatinib 0.007 | [2] 0.087 | [3] 0.095 | quisinostat 0.003 | tipifarnib -0.099 | [4] 0.009 | [5] -0.041 | [6] 0.009 | [7] 0.096 | vorinostat 0.219 | silmitasertib -0.021 | [8] 0.032 | entospletinib 0.2

ACADM isoform 2 (UniProt P11310)
active: vorinostat 0.344
inactive: nilotinib -0.031 | [1] -0.008 | dasatinib -0.041 | [2] -0.009 | [3] 0.001 | quisinostat 0.009 | tipifarnib -0.021 | [4] -0.027 | [5] -0.033 | [6] -0.091 | [7] -0.015 | silmitasertib -0.015 | [8] 0.023 | entospletinib 0.016

ADRM1 (UniProt Q16186)
inactive: nilotinib 0.002 | [1] -0.006 | dasatinib -0.063 | [2] 0.015 | [3] -0.003 | quisinostat -0.102 | tipifarnib -0.017 | [4] 0.011 | [5] 0.008 | [6] -0.003 | [7] 0.051 | silmitasertib -0.027 | [8] -0.04 | entospletinib -0.002
active: vorinostat -0.231

AK1 (UniProt P00568)
inactive: nilotinib 0.023 | [1] 0.008 | dasatinib -0.038 | [2] 0.015 | [3] 0.011 | quisinostat 0.118 | tipifarnib 0.056 | [4] 0.004 | [5] 0.003 | [6] 0.009 | [7] 0.005 | vorinostat 0.075 | silmitasertib 0.001 | [8] -0.001 | entospletinib 0.022

AMMECR1 (UniProt Q9Y4X0)
Sequence of UniProt Q9Y4X0 (Q9Y4X0 whole entry, looked up): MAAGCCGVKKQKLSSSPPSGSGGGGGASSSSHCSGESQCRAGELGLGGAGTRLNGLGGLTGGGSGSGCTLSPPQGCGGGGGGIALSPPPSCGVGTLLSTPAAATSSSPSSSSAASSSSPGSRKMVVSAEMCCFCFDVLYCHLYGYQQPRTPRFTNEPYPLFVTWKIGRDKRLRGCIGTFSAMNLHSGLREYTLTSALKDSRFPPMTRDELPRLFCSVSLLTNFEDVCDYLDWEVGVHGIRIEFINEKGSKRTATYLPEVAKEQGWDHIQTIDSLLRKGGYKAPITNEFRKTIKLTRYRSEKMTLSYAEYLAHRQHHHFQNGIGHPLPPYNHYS
inactive: nilotinib -0.005 | [1] -0.025 | dasatinib -0.037 | [2] 0.017 | [3] 0.035 | quisinostat -0.054 | tipifarnib 0.022 | [4] 0.021 | [5] 0.007 | [6] -0.024 | [7] 0.004 | silmitasertib 0.003 | [8] -0.016 | entospletinib 0
active: vorinostat -0.387

AKR1C3 (UniProt P42330)
Sequence of UniProt P42330 (P42330 whole entry, looked up): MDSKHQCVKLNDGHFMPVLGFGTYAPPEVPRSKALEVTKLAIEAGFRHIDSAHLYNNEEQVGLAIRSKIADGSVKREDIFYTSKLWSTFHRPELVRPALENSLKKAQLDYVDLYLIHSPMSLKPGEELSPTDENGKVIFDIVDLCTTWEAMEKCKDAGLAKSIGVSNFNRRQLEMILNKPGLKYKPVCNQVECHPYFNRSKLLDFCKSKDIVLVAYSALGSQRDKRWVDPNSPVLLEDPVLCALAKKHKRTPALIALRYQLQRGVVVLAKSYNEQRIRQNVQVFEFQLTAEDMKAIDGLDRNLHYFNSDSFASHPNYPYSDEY
inactive: nilotinib -0.007 | [1] 0.046 | dasatinib 0.209 | [2] -0.079 | [3] -0.038 | quisinostat -0.055 | tipifarnib 0.04 | [4] 0.036 | [5] -0.059 | [6] -0.013 | [7] -0.009 | silmitasertib 0.044 | [8] 0.009 | entospletinib 0.059
active: vorinostat 0.546

ALDH1A1 (UniProt P00352)
Sequence of UniProt P00352 (P00352 whole entry, looked up): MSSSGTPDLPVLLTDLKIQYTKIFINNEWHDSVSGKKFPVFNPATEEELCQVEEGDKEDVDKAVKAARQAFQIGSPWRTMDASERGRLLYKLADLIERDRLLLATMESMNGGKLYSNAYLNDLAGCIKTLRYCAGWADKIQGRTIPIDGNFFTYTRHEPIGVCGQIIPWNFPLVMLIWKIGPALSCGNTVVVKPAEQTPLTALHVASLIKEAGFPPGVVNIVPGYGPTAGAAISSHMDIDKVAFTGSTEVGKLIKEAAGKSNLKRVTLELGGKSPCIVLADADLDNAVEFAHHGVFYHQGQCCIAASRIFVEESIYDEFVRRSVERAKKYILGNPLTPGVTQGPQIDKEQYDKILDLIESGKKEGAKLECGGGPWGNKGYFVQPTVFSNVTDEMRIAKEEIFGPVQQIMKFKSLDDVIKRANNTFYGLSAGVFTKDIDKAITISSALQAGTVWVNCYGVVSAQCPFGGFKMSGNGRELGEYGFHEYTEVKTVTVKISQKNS
inactive: nilotinib 0.036 | [1] -0.019 | [2] -0.012 | [3] -0.04 | quisinostat 0.015 | tipifarnib 0.019 | [4] 0.014 | [5] -0.011 | [6] 0.034 | [7] -0.038 | vorinostat 0.116 | silmitasertib -0.011 | [8] -0.018 | entospletinib 0.02
active: dasatinib 0.306

ACOX1 isoform 2 (UniProt Q15067)
inactive: nilotinib 0.104 | [1] 0.005 | dasatinib 0.065 | [2] -0.011 | [3] 0.019 | quisinostat 0 | tipifarnib -0.042 | [4] -0.018 | [5] -0.039 | [6] 0 | [7] 0.009 | vorinostat 0.09 | silmitasertib 0.009 | [8] 0.04 | entospletinib -0.012

ACAT1 (UniProt P24752)
Sequence of UniProt P24752 (P24752 whole entry, looked up): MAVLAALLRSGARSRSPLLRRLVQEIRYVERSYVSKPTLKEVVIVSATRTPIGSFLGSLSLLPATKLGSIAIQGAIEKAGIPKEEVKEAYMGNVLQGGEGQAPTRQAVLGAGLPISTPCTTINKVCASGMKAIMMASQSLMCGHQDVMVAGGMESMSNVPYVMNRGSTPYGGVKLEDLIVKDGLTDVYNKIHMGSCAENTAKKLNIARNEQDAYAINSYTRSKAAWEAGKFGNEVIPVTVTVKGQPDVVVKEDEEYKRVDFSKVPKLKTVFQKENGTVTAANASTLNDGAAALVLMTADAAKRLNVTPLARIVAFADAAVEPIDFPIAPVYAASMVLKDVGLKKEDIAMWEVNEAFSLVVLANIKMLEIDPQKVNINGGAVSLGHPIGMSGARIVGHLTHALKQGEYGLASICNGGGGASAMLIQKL
inactive: nilotinib 0.028 | [1] -0.021 | dasatinib 0.015 | [2] 0.019 | [3] -0.029 | quisinostat -0.006 | tipifarnib 0.044 | [4] -0.001 | [5] -0.005 | [6] 0.021 | [7] 0.011 | silmitasertib -0.037 | [8] -0.014 | entospletinib 0.018
active: vorinostat -1.05

ASCC2 (UniProt Q9H1I8)
Sequence of UniProt Q9H1I8 (Q9H1I8 whole entry, looked up): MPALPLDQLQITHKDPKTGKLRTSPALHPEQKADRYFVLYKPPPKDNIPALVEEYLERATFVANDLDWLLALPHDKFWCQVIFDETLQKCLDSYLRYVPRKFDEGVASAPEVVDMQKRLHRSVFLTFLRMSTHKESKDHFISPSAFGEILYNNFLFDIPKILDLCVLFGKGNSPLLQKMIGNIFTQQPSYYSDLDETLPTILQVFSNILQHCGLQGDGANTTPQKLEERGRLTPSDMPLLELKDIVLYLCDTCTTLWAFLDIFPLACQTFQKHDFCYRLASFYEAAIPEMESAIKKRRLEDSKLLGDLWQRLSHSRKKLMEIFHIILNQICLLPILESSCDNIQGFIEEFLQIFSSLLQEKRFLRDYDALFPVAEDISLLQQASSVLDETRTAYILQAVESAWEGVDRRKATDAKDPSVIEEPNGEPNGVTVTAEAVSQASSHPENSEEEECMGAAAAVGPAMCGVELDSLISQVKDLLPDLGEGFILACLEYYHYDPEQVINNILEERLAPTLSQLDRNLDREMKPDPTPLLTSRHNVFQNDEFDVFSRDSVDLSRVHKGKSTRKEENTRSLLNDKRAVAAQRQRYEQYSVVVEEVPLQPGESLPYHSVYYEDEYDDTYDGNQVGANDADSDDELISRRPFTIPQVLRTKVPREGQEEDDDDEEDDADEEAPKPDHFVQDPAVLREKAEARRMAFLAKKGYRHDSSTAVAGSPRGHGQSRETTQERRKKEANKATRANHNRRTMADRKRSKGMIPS
inactive: nilotinib -0.005 | [1] -0.029 | dasatinib -0.01 | [2] -0.018 | [3] 0.026 | quisinostat -0.06 | tipifarnib 0.082 | [4] 0.035 | [5] 0.038 | [6] -0.023 | [7] -0.008 | vorinostat -0.048 | silmitasertib 0.077 | [8] 0.026 | entospletinib -0.017

ACAA1 (UniProt P09110)
inactive: nilotinib 0.035 | [1] -0.019 | dasatinib 0.014 | [2] -0.007 | [3] -0.027 | quisinostat -0.026 | tipifarnib 0.011 | [4] -0.001 | [5] -0.016 | [6] 0.009 | [7] -0.005 | silmitasertib -0.039 | [8] 0.033 | entospletinib 0.038
active: vorinostat -0.332

AGL (UniProt P35573)
Sequence of UniProt P35573 (P35573 whole entry, looked up): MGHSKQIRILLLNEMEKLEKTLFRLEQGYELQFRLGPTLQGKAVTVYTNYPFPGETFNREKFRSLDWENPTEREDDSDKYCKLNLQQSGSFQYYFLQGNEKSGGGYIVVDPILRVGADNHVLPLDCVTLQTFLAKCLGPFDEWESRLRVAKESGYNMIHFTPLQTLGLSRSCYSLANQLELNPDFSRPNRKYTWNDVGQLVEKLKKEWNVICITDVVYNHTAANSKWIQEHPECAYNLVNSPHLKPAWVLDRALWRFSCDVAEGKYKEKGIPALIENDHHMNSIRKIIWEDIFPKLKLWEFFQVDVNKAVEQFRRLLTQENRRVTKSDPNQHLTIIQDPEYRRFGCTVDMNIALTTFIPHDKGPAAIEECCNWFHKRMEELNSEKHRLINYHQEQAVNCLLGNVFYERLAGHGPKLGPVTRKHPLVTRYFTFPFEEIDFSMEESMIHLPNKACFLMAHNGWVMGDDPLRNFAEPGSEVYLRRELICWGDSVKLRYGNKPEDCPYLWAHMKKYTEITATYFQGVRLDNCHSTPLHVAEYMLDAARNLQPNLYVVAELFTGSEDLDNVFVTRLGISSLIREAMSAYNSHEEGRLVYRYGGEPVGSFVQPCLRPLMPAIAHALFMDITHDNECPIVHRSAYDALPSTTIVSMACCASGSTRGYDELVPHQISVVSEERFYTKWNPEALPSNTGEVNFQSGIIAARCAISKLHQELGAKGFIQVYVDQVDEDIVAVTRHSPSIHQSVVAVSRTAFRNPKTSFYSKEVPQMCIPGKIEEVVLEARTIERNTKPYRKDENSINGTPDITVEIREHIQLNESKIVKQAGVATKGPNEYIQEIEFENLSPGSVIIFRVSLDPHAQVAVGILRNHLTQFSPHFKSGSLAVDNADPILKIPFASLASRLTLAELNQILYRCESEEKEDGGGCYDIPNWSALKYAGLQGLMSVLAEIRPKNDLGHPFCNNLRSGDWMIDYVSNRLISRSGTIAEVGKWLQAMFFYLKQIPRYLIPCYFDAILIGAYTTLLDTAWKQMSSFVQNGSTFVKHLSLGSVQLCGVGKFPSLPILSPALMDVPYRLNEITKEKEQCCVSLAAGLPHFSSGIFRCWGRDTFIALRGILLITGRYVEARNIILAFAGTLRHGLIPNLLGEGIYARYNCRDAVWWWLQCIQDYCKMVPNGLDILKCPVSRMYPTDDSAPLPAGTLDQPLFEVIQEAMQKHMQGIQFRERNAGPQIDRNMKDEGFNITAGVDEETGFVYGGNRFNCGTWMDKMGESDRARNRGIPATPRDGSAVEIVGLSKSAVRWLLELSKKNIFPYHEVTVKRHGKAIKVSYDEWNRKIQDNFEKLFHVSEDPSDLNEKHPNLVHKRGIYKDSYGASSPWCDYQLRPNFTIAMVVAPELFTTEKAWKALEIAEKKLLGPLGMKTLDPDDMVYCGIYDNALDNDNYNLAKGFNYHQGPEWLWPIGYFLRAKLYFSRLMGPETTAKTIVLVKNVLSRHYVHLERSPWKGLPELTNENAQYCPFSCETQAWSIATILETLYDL
active: vorinostat -0.275
inactive: nilotinib -0.024 | [1] -0.007 | dasatinib -0.027 | [2] -0.005 | [3] 0.028 | quisinostat -0.016 | tipifarnib 0.016 | [4] 0.038 | [5] 0.016 | [6] -0.007 | [7] 0 | silmitasertib 0.035 | [8] 0.001 | entospletinib -0.018

ACIN1 (UniProt E7EQT4)
inactive: nilotinib 0.033 | [1] -0.032 | dasatinib 0.043 | [2] 0.006 | [3] 0.195 | quisinostat -0.087 | tipifarnib -0.021 | [4] -0.072 | [5] 0.041 | [6] -0.039 | [7] 0.076 | vorinostat 0.079 | silmitasertib -0.013 | [8] -0.013 | entospletinib 0.021

ANXA11 (UniProt P50995)
inactive: nilotinib 0.014 | [1] -0.017 | dasatinib -0.033 | [2] -0.029 | [3] 0.016 | quisinostat 0.005 | tipifarnib -0.011 | [4] -0.002 | [5] 0.009 | [6] 0.028 | [7] -0.003 | vorinostat -0.117 | silmitasertib 0.044 | [8] -0.018 | entospletinib 0.031

ASPH (UniProt Q12797)
inactive: nilotinib -0.033 | [1] -0.025 | dasatinib 0.089 | [2] 0.011 | [3] -0.019 | quisinostat -0.02 | tipifarnib 0.004 | [4] -0.005 | [5] -0.009 | [6] -0.013 | [7] 0 | vorinostat 0.131 | silmitasertib -0.008 | [8] 0.029 | entospletinib -0.016

ARHGAP21 (UniProt Q5T5U3)
active: vorinostat -0.364
inactive: nilotinib -0.017 | [1] -0.014 | dasatinib -0.039 | [2] -0.036 | [3] 0.017 | quisinostat -0.06 | tipifarnib 0.019 | [4] 0.053 | [5] 0.002 | [6] -0.021 | [7] 0.021 | silmitasertib 0.014 | [8] -0.041 | entospletinib -0.104

AP3D1 isoform 5 (UniProt O14617)
Sequence of UniProt O14617 (O14617 whole entry, looked up): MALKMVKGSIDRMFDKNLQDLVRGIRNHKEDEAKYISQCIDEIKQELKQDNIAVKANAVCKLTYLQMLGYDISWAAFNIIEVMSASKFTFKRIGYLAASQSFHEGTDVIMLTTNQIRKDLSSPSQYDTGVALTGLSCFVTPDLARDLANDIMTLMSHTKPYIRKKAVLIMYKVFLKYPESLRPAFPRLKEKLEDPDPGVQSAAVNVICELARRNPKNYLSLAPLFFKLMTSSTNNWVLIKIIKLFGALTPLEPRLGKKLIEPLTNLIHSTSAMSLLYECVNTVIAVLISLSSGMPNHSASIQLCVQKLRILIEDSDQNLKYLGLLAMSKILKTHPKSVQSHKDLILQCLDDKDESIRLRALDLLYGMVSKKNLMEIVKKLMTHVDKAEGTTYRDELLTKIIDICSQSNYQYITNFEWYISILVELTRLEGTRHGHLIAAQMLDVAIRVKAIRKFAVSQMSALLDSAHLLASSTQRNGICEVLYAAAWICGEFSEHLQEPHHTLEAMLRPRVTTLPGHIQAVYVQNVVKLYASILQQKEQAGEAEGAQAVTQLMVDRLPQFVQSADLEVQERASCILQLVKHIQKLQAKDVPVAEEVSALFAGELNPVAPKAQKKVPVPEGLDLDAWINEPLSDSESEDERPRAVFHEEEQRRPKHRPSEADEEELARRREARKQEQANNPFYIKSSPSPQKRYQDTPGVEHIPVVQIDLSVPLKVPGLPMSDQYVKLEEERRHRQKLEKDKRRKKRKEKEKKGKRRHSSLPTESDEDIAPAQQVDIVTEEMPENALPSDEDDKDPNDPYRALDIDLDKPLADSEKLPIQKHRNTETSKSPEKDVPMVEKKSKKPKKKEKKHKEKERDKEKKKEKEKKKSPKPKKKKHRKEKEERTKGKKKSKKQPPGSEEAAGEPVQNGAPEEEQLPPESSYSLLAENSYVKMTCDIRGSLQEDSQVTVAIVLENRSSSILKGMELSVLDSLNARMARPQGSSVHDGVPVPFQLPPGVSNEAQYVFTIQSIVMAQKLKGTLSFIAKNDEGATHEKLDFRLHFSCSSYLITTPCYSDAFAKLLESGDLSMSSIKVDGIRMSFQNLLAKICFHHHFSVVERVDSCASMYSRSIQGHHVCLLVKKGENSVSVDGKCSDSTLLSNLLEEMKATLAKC
inactive: nilotinib -0.001 | [1] 0.018 | dasatinib -0.043 | [2] 0.002 | [3] 0.003 | quisinostat -0.002 | tipifarnib -0.002 | [4] 0.016 | [5] -0.007 | [6] 0.03 | [7] -0.001 | vorinostat -0.015 | silmitasertib -0.003 | [8] 0.012 | entospletinib 0.006
